Screen size: about 5,500 compounds; about 2,000 (36%) were called active. About 18% were inconclusive and are not listed. Cut-off read from the data, not from the text of the source: active = normalized growth mostly below about 0.91 (no sharp cut-off); inconclusive = no clear call, values can overlap the other calls; inactive = mostly above about 0.92. The list shows a part of the results.
Assay: chemical genetic growth profiling, strain panel (AID 1159580);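 note: tested at 20 µM; growth read once vehicle control cultures reached saturation at 30 °C; 1 = growth at the plate median or of vehicle wells; lower values mean less growth of the strain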
Conditions: growth OD
[1] = S. cerevisiae deletion strains, locus YAL013W, strain DEP1, stronger effect = lower value
[2] = S. cerevisiae deletion strains, locus YDL101C, strain DUN1, stronger effect = lower value
[3] = S. cerevisiae deletion strains, locus YDR150W, strain NUM1, stronger effect = lower value
[4] = S. cerevisiae deletion strains, locus YGR078C, strain PAC10, stronger effect = lower value
[5] = S. cerevisiae deletion strains, locus YHR030C, strain SLT2, stronger effect = lower value
[6] = S. cerevisiae deletion strains, locus YJR075W, strain HOC1, stronger effect = lower value
[7] = S. cerevisiae deletion strains, locus YMR263W, strain SAP30, stronger effect = lower value
[8] = S. cerevisiae deletion strains, locus YNL128W, strain TEP1, stronger effect = lower value
[9] = S. cerevisiae deletion strains, locus YNL153C, strain GIM3, stronger effect = lower value
[10] = S. cerevisiae deletion strains, locus YNL322C, strain KRE1, stronger effect = lower value
[11] = S. cerevisiae deletion strains, locus YPL055C, strain LGE1, stronger effect = lower value
[12] = S. cerevisiae deletion strains, locus YPL241C, strain CIN2, stronger effect = lower value
[13] = S. cerevisiae deletion strains, locus YAL040C, strain CLN3, stronger effect = lower value
[14] = S. cerevisiae deletion strains, locus YCL061C, strain MRC1 (second series), stronger effect = lower value
[15] = S. cerevisiae deletion strains, locus YDR363W, strain ESC2, stronger effect = lower value
[16] = S. cerevisiae deletion strains, locus YER002W, strain NOP16, stronger effect = lower value
[17] = S. cerevisiae deletion strains, locus YMR307W, strain GAS1, stronger effect = lower value
[18] = S. cerevisiae deletion strains, locus YNL175C, strain NOP13, stronger effect = lower value
[19] = S. cerevisiae deletion strains, locus YNL197C, strain WHI3, stronger effect = lower value
[20] = S. cerevisiae deletion strains, locus YNL224C, strain SQS1, stronger effect = lower value
[21] = S. cerevisiae deletion strains, locus YOR083W, strain WHI5 (second series), stronger effect = lower value
[22] = S. cerevisiae deletion strains, locus YGR229C, strain SMI1, stronger effect = lower value

Measured: normalized growth

O=C1NC(=S)NC(=O)C1=Cc1cccc2ccccc12
inactive: [1] 0.975 | S. cerevisiae deletion strains, locus YBR229C, strain ROT2, stronger effect = lower value 0.989 | S. cerevisiae deletion strains, locus YCL061C, strain MRC1, stronger effect = lower value 0.97 | [2] 0.963 | [3] 0.891 | S. cerevisiae deletion strains, locus YEL061C, strain CIN8, stronger effect = lower value 0.976 | [4] 0.976 | [5] 0.709 | S. cerevisiae deletion strains, locus YHR087W, strain rtc3, stronger effect = lower value 0.913 | [6] 0.928 | S. cerevisiae deletion strains, locus YKL190W, strain CNB1, stronger effect = lower value 1 | S. cerevisiae deletion strains, locus YLR039C, strain RIC1, stronger effect = lower value 0.841 | S. cerevisiae deletion strains, locus YLR058C, strain SHM2 (second series), stronger effect = lower value 0.99 | S. cerevisiae deletion strains, locus YLR085C, strain ARP6, stronger effect = lower value 0.907 | S. cerevisiae deletion strains, locus YLR262C, strain YPT6, stronger effect = lower value 0.879 | S. cerevisiae deletion strains, locus YML094W, strain GIM5, stronger effect = lower value 0.954 | S. cerevisiae deletion strains, locus YMR219W, strain ESC1, stronger effect = lower value 0.985 | [7] 0.93 | [8] 0.991 | [9] 0.979 | S. cerevisiae deletion strains, locus YNL298W, strain CLA4 (second series), stronger effect = lower value 0.995 | [10] 0.986 | S. cerevisiae deletion strains, locus YNR030W, strain Alg12, stronger effect = lower value 0.988 | [11] 0.92 | [12] 0.983 | S. cerevisiae deletion strains, locus YPR135W, strain CTF4, stronger effect = lower value 0.806 | S. cerevisiae strains, strain wild type, stronger effect = lower value 0.998

N#C/C(=C\c1c[nH]c2ccccc12)C(=O)c1ccc(O)c(O)c1
inactive: [1] 1.02 | [13] 0.987 | [14] 1.02 | [3] 1.01 | [15] 1.03 | [16] 1.01 | [4] 1.02 | [6] 0.996 | [17] 1.03 | [18] 1 | [19] 1.02 | [20] 1 | [10] 1 | [21] 0.973 | [12] 1.02

Cc1ccc(OCC(O)C(C)NC(C)C)c2c1CCC2 (stereo not drawn)
inactive: [13] 0.989 | [14] 0.993 | [3] 1.01 | [15] 0.961 | [16] 0.977 | [4] 0.982 | [22] 1.01 | [7] 1 | [8] 0.985 | [9] 1 | [18] 0.982 | [19] 0.972 | [20] 1 | [21] 1 | [11] 1

O=C(NC(=S)NNc1ncc(C(F)(F)F)cc1Cl)c1cccs1
active: S. cerevisiae deletion strains, locus YAR019C, strain CDC15, stronger effect = lower value 0.665 | S. cerevisiae deletion strains, locus YBL105C, strain PKC1, stronger effect = lower value 0.764 | S. cerevisiae deletion strains, locus YBR135W, strain CKS1, stronger effect = lower value 0.604 | S. cerevisiae deletion strains, locus YBR136W, strain MEC1, stronger effect = lower value 0.537 | S. cerevisiae deletion strains, locus YBR160W, strain CDC28, stronger effect = lower value 0.692 | S. cerevisiae deletion strains, locus YDL017W, strain CDC7, stronger effect = lower value 0.727 | S. cerevisiae deletion strains, locus YDL028C, strain MPS1, stronger effect = lower value 0.537 | [2] 0.576 | S. cerevisiae deletion strains, locus YDL108W, strain KIN28, stronger effect = lower value 0.726 | S. cerevisiae deletion strains, locus YDL132W, strain cdc53, stronger effect = lower value 0.588 | S. cerevisiae deletion strains, locus YDL214C, strain PRR2, stronger effect = lower value 0.218 | S. cerevisiae deletion strains, locus YDR052C, strain DBF4, stronger effect = lower value 0.581 | S. cerevisiae deletion strains, locus YDR054C, strain cdc34, stronger effect = lower value 0.492 | S. cerevisiae deletion strains, locus YDR226W, strain ADK1, stronger effect = lower value 0.527 | S. cerevisiae deletion strains, locus YDR477W, strain SNF1, stronger effect = lower value 0.31 | S. cerevisiae deletion strains, locus YER123W, strain YCK3, stronger effect = lower value 0.17 | S. cerevisiae deletion strains, locus YER133W, strain GLC7, stronger effect = lower value 0.37 | S. cerevisiae deletion strains, locus YFL009W, strain cdc4, stronger effect = lower value 0.51 | S. cerevisiae deletion strains, locus YFL029C, strain CAK1, stronger effect = lower value 0.59 | S. cerevisiae deletion strains, locus YFR003C, strain YPI1, stronger effect = lower value 0.738 | S. cerevisiae deletion strains, locus YFR019W, strain FAB1, stronger effect = lower value 0.384 | S. cerevisiae deletion strains, locus YFR028C, strain CDC14, stronger effect = lower value 0.482 | S. cerevisiae deletion strains, locus YGR040W, strain KSS1, stronger effect = lower value 0.28 | S. cerevisiae deletion strains, locus YGR052W, strain FMP48, stronger effect = lower value 0.171 | S. cerevisiae deletion strains, locus YGR092W, strain DBF2, stronger effect = lower value 0.163 | [5] 0.287 | S. cerevisiae deletion strains, locus YHR079C, strain IRE1, stronger effect = lower value 0.294 | S. cerevisiae deletion strains, locus YHR082C, strain KSP1, stronger effect = lower value 0.296 | S. cerevisiae deletion strains, locus YHR205W, strain SCH9, stronger effect = lower value 0.244 | S. cerevisiae deletion strains, locus YIL147C, strain SLN1, stronger effect = lower value 0.609 | S. cerevisiae deletion strains, locus YJL095W, strain BCK1, stronger effect = lower value 0.244 | S. cerevisiae deletion strains, locus YJL128C, strain PBS2, stronger effect = lower value 0.328 | S. cerevisiae deletion strains, locus YJL157C, strain FAR1, stronger effect = lower value 0.198 | S. cerevisiae deletion strains, locus YJR016C, strain ILV3, stronger effect = lower value 0.624 | S. cerevisiae deletion strains, locus YJR066W, strain TOR1 (second series), stronger effect = lower value 0.15 | S. cerevisiae deletion strains, locus YJR066W, strain TOR1, stronger effect = lower value 0.237 | S. cerevisiae deletion strains, locus YKL048C, strain ELM1, stronger effect = lower value 0.256 | S. cerevisiae deletion strains, locus YKL067W, strain YNK1, stronger effect = lower value 0.17 | S. cerevisiae deletion strains, locus YKL101W, strain HSL1, stronger effect = lower value 0.242 | S. cerevisiae deletion strains, locus YKL193C, strain SDS22, stronger effect = lower value 0.629 | S. cerevisiae deletion strains, locus YKL203C, strain TOR2, stronger effect = lower value 0.234 | S. cerevisiae deletion strains, locus YLR113W, strain HOG1, stronger effect = lower value 0.252 | S. cerevisiae deletion strains, locus YLR133W, strain CKI1, stronger effect = lower value 0.251 | S. cerevisiae deletion strains, locus YLR403W, strain SFP1, stronger effect = lower value 0.123 | S. cerevisiae deletion strains, locus YML070W, strain DAK1, stronger effect = lower value 0.247 | S. cerevisiae deletion strains, locus YMR001C, strain CDC5, stronger effect = lower value 0.549 | S. cerevisiae deletion strains, locus YMR205C, strain PFK2 (second series), stronger effect = lower value 0.23 | S. cerevisiae deletion strains, locus YMR277W, strain FCP1, stronger effect = lower value 0.413 | S. cerevisiae deletion strains, locus YNL006W, strain LST8, stronger effect = lower value 0.714 | S. cerevisiae deletion strains, locus YNL020C, strain ARK1, stronger effect = lower value 0.211 | S. cerevisiae deletion strains, locus YNL161W, strain CBK1, stronger effect = lower value 0.533 | S. cerevisiae deletion strains, locus YNL183C, strain NPR1, stronger effect = lower value 0.195 | S. cerevisiae deletion strains, locus YNL207W, strain RIO2, stronger effect = lower value 0.6 | S. cerevisiae deletion strains, locus YNL222W, strain SSU72, stronger effect = lower value 0.559 | S. cerevisiae deletion strains, locus YNL307C, strain MCK1 (second series), stronger effect = lower value 0.146 | S. cerevisiae deletion strains, locus YOL078W, strain AVO1, stronger effect = lower value 0.585 | S. cerevisiae deletion strains, locus YOL136C, strain PFK27, stronger effect = lower value 0.276 | S. cerevisiae deletion strains, locus YOR061W, strain CKA2, stronger effect = lower value 0.242 | S. cerevisiae deletion strains, locus YOR119C, strain RIO1, stronger effect = lower value 0.237 | S. cerevisiae deletion strains, locus YOR231W, strain MKK1, stronger effect = lower value 0.256 | S. cerevisiae deletion strains, locus YOR329C, strain SCD5, stronger effect = lower value 0.727 | S. cerevisiae deletion strains, locus YPL031C, strain PHO85, stronger effect = lower value 0.441 | S. cerevisiae deletion strains, locus YPL153C, strain RAD53, stronger effect = lower value 0.283 | S. cerevisiae deletion strains, locus YPL204W, strain HRR25, stronger effect = lower value 0.315 | S. cerevisiae deletion strains, locus YPL209C, strain IPL1, stronger effect = lower value 0.736 | S. cerevisiae deletion strains, locus YPL256C, strain CLN2, stronger effect = lower value 0.367 | S. cerevisiae deletion strains, locus YPR025C, strain CCL1, stronger effect = lower value 0.745 | S. cerevisiae deletion strains, locus YPR106W, strain ISR1, stronger effect = lower value 0.472 | S. cerevisiae deletion strains, locus YPR111W, strain DBF20, stronger effect = lower value 0.453 | S. cerevisiae deletion strains, strain NNK1, stronger effect = lower value 0.492 | S. cerevisiae deletion strains, strain TSCII, stronger effect = lower value 0.524

NCCS(=O)O
inactive: [1] 1.01 | [13] 0.998 | [14] 1.01 | [3] 1 | [15] 1.02 | [16] 1 | [22] 1 | [6] 1.01 | [7] 1.01 | [17] 1.01 | [18] 1 | [19] 1 | [20] 0.991 | [21] 1.03 | [12] 1
